The text below walks through data of PubChem BioAssay.

A number with no mark means an inactive call. The source made the active and inactive calls. Unless noted, no stated cut-off is given here; in the data, active means inhibition above about 28%; inactive means the rest.

Tested on in the first experiment: not listed separately
Description: StAR promoter reporter inhibitors, counter-screen for LRH-1 inverse agonist project, cell-based, luminescence, high throughput (AID 651611). Conditions: StAR promoter luciferase reporter counterscreen, at 3.6 µM, stronger effect = higher value. (The purpose of a counterscreen is to sort out artefacts and off-target activity.)
One may read the inhibition as the change of the read-out against control, counted positive when it falls. `Cc1sc2ncnc(NCCc3ccc(S(N)(=O)=O)cc3)c2c1C`: the inhibition was 14.7%.
Same read-out and setting: next, `O=C(COc1ccc(S(=O)(=O)N2CCCC2)cc1Cl)Nc1ccc2c(c1)OCO2`: 0.49%.
Same read-out and setting: next, `CCOC(=O)c1ccc(N=Cc2cnc(N)nc2N)cc1`: -7.89%; `CCN(CC)c1nc(C)c(C(C)=O)cc1C#N`: 1.34%; `COc1ccc2c(c1)C1C=CCC1C(c1cc3c(cc1Br)OCO3)N2` (stereo not given): -3.15%.
On to `CCn1c(=O)oc2cc(NC(=O)CCl)ccc21`, for which the inhibition was 44.4% (active).
`COc1ccc(-c2cc(C(F)F)n3ncc(C(=O)N4CCc5ccccc5C4)c3n2)cc1`: the inhibition was 17.2%.
Same read-out and setting: then `Oc1c(Cl)cc(CN2CCOCC2)c2cccnc12`, with 4.86%.
On to `C=CC(=O)Nc1cccc(Oc2ncnc3[nH]cc(-c4cnc5ccccc5c4)c23)c1`, for which the inhibition is 27.3%.
The same measure, in the same setting: next, `NC(=O)CC[C@H](NC(=O)c1ccc(F)cc1)C(=O)OCC(=O)Nc1ccc(N2CCOCC2)cc1`: 0.81%; `COc1cc(-c2cc(C(=O)NCc3ccc(S(N)(=O)=O)cc3)c3ccccc3n2)cc(OC)c1OC`: 27.1%.
Consider `COCCn1c(SCC(=O)Nc2ccc(NC(C)=O)cc2)nc2ccccc2c1=O`, for which the inhibition is 17%.
Same read-out and setting: next, `O=[N+]([O-])c1ccc(N2CCCC2)nc1N1CCCC1`: 11.1%; `O=C(NC1CCCC(C(F)(F)F)C1)c1ccc([N+](=O)[O-])o1` (stereo not given): 15.8%; `O=C1CC(c2ccc3c(c2)OCCO3)Oc2ccc([N+](=O)[O-])cc21` (stereo not given): 14.5%.
On the same count and under the same terms, next, `COc1ccc(CNC(=O)O[C@@H]2C[C@H]3C(=O)N(c4ccccc4)C(=O)[C@H]3[C@@]3(CN(S(=O)(=O)c4ccc(C)cc4)C[C@H]3C)[C@@H]2O)cc1OC`: 9.47%.
In the case of `Cn1c(=O)oc2cc(NC(=O)CCl)ccc21`, the inhibition was 51.8% (active).
`CNc1c2cccc(C)c2nc2c(C(=O)NCCN(C)C)cccc12`: the inhibition was 80.3% (active).
Still for that read-out and setting: next, `COc1ccc(OC)c(NS(=O)(=O)c2ccc(SC)cc2)c1`: 37.9% (active).
In the case of `COCCn1c(SCC(=O)Nc2ccc(C(C)=O)cc2)nnc1-c1ccco1`, the inhibition was 14.8%.
Consider `O=C(Nc1ccc(S(=O)(=O)N2CCOCC2)cc1)c1cccc([N+](=O)[O-])c1`, for which the inhibition is -6.54%.
`CN1CCN(C2=C(Cl)C(=O)N(c3ccc(Cl)c(Cl)c3)C2=O)CC1`: the inhibition was 11.1%.
The same measure, in the same setting: then `O=C(CSc1ncnc2c1cnn2-c1ccccc1)Nc1ccc2c(c1)OCO2`, with 11%; and `CCn1c(=O)[nH]c(=O)c2c(N)c(C(=O)c3cc(F)ccc3F)sc21`, with 10.4%.
Still for that read-out and setting: next, `CCc1nc(SCC(=O)N2CCc3cc(OC)c(OC)cc3C2)c(C#N)cc1C`: 3.35%.
On the same count and under the same terms, then `O=C(c1ccccc1)N(NC(=O)C(O)(c1ccccc1)c1ccccc1)c1cccc(F)c1`, with -4.21%.
Turning to `COc1ccc(NS(=O)(=O)c2ccc(-c3coc(C)n3)cc2)cc1OC`, the inhibition is 15.6%.
Same read-out and setting: next, `CCOC(=O)CCCc1ccc(/C(C)=N/NC(N)=S)cc1`: 21.6%.
With `COc1ccc(C2=NS(=O)(=O)N(C)C(C(=O)N3CCc4ccccc4C3)=C2)cc1OC`, the inhibition is 5.52%.
On the same count and under the same terms, then `COc1ccc(NC(=O)CSc2nnc3ccc(-c4cccnc4)nn23)cc1OC`, with 7.32%.
With `O=c1cc(C2CCCCC2)[nH]c(=O)[nH]1`, the inhibition was 10.2%.
For `Cc1ccc(-c2nn3c(C)nnc3s2)cc1NC(=O)c1cccs1`, the inhibition is 17.1%.
On to `Cc1cc(O)c(/C=N/Nc2cccc(Cl)c2)c(=O)o1`, for which the inhibition is -0.11%.
For the compound `COc1ccc(C2(C)NC(=O)N(CC(=O)Nc3ccc(C)cc3Br)C2=O)cc1OC` (stereo not given), the inhibition is 15.7%.
On to `COc1ccc(CCNC(=O)c2ccc(CSc3ccc(Cl)cc3)o2)cc1OC`, for which the inhibition was -6.83%.
Regarding `COc1cc2c(cc1OC)-c1c(OC)c(OC)cc3ccnc(c13)C2=O`, the inhibition is 41.2% (active).
`COc1cc(N)c2ncccc2c1Cl`: the inhibition was -0.07%.
Consider `N#CCc1ccc(OCCCN2CCC(C(O)(c3ccccc3)c3ccccc3)CC2)cc1`, for which the inhibition was 8.39%.
Still for that read-out and setting: next, `CCn1c(SCC(=O)Nc2ccc(Cl)cc2)nnc1C1CC1`: 14%; `Cc1cc(C(=O)CSc2nnnn2-c2ccccc2)c(C)n1-c1ccc2c(c1)OCO2`: 0.11%.

The next experiment deals with Nuclear receptor subfamily 5 group A member 2 (Homo sapiens) (UniProt O00482). Description: NR5A2 activity suppression in reporter cells – cell-based, luminescence, confirmation (AID 651613; in the data active means inhibition above about 42%;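 further: HEK293T cells co-transfected with LRH-1 and StAR promoter luciferase reporter; 0% = vehicle wells and 100% = parental cells lacking receptor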). The note with it: cell-based LRH-1 luciferase reporter, inverse agonism; at 3.6 µM; stronger effect = higher value. In general terms: A reporter such as luciferase makes a cellular process visible.
Sequence of Nuclear receptor subfamily 5 group A member 2 (Homo sapiens) (O00482 whole entry, looked up): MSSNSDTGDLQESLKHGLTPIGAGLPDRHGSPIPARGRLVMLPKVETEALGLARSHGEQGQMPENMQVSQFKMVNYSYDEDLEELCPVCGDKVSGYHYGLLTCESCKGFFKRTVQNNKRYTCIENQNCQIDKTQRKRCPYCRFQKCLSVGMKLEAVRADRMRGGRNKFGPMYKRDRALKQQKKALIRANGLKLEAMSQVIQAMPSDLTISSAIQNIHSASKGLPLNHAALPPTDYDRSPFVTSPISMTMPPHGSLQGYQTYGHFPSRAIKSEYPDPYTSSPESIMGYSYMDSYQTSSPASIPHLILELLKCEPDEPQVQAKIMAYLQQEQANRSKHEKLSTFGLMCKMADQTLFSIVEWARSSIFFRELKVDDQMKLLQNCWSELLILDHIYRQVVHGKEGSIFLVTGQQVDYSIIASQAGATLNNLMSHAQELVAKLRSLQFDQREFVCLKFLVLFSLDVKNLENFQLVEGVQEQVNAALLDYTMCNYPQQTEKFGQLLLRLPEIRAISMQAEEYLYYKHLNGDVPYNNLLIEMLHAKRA
`Cc1sc2ncnc(NCCc3ccc(S(N)(=O)=O)cc3)c2c1C`: the inhibition was 53% (active).
For `O=C(COc1ccc(S(=O)(=O)N2CCCC2)cc1Cl)Nc1ccc2c(c1)OCO2`, the inhibition was 50.4% (active).
`CCOC(=O)c1ccc(N=Cc2cnc(N)nc2N)cc1`: the inhibition is -2.86%.
On to `CCN(CC)c1nc(C)c(C(C)=O)cc1C#N`, for which the inhibition was 32.7%.
Take `COc1ccc2c(c1)C1C=CCC1C(c1cc3c(cc1Br)OCO3)N2` (stereo not given): the inhibition was 37%.
On the same count and under the same terms, next, `CCn1c(=O)oc2cc(NC(=O)CCl)ccc21`: 64.4% (active); `COc1ccc(-c2cc(C(F)F)n3ncc(C(=O)N4CCc5ccccc5C4)c3n2)cc1`: 58.3% (active).
With `Oc1c(Cl)cc(CN2CCOCC2)c2cccnc12`, the inhibition is 18.4%.
`C=CC(=O)Nc1cccc(Oc2ncnc3[nH]cc(-c4cnc5ccccc5c4)c23)c1`: the inhibition is 67.9% (active).
Same read-out and setting: then `NC(=O)CC[C@H](NC(=O)c1ccc(F)cc1)C(=O)OCC(=O)Nc1ccc(N2CCOCC2)cc1`, with 57.5% (active).
Still for that read-out and setting: next, `COc1cc(-c2cc(C(=O)NCc3ccc(S(N)(=O)=O)cc3)c3ccccc3n2)cc(OC)c1OC`: 20.3%; `COCCn1c(SCC(=O)Nc2ccc(NC(C)=O)cc2)nc2ccccc2c1=O`: 57.9% (active); `O=[N+]([O-])c1ccc(N2CCCC2)nc1N1CCCC1`: 59.7% (active).
The same measure, in the same setting: then `O=C(NC1CCCC(C(F)(F)F)C1)c1ccc([N+](=O)[O-])o1` (stereo not given), with 65.4% (active); and `O=C1CC(c2ccc3c(c2)OCCO3)Oc2ccc([N+](=O)[O-])cc21` (stereo not given), with -49.9%.
`COc1ccc(CNC(=O)O[C@@H]2C[C@H]3C(=O)N(c4ccccc4)C(=O)[C@H]3[C@@]3(CN(S(=O)(=O)c4ccc(C)cc4)C[C@H]3C)[C@@H]2O)cc1OC`: the inhibition was 18.4%.
Same read-out and setting: next, `Cn1c(=O)oc2cc(NC(=O)CCl)ccc21`: 61.6% (active); `CNc1c2cccc(C)c2nc2c(C(=O)NCCN(C)C)cccc12`: 109% (active); `COc1ccc(OC)c(NS(=O)(=O)c2ccc(SC)cc2)c1`: 55% (active).
`COCCn1c(SCC(=O)Nc2ccc(C(C)=O)cc2)nnc1-c1ccco1`: the inhibition was 43.4% (active).
Same read-out and setting: then `O=C(Nc1ccc(S(=O)(=O)N2CCOCC2)cc1)c1cccc([N+](=O)[O-])c1`, with 56.9% (active); and `CN1CCN(C2=C(Cl)C(=O)N(c3ccc(Cl)c(Cl)c3)C2=O)CC1`, with 39.3%; and `O=C(CSc1ncnc2c1cnn2-c1ccccc1)Nc1ccc2c(c1)OCO2`, with 55.6% (active).
Still for that read-out and setting: next, `CCn1c(=O)[nH]c(=O)c2c(N)c(C(=O)c3cc(F)ccc3F)sc21`: 59.5% (active).
The same measure, in the same setting: next, `CCc1nc(SCC(=O)N2CCc3cc(OC)c(OC)cc3C2)c(C#N)cc1C`: 47.4% (active).
As to `O=C(c1ccccc1)N(NC(=O)C(O)(c1ccccc1)c1ccccc1)c1cccc(F)c1`, the inhibition is 61.5% (active).
Consider `COc1ccc(NS(=O)(=O)c2ccc(-c3coc(C)n3)cc2)cc1OC`, for which the inhibition was 65.6% (active).
The same measure, in the same setting: next, `CCOC(=O)CCCc1ccc(/C(C)=N/NC(N)=S)cc1`: 62.4% (active); `COc1ccc(C2=NS(=O)(=O)N(C)C(C(=O)N3CCc4ccccc4C3)=C2)cc1OC`: 43% (active).
The same measure, in the same setting: next, `COc1ccc(NC(=O)CSc2nnc3ccc(-c4cccnc4)nn23)cc1OC`: 42.1% (active); `O=c1cc(C2CCCCC2)[nH]c(=O)[nH]1`: 48.1% (active).
Still for that read-out and setting: next, `Cc1ccc(-c2nn3c(C)nnc3s2)cc1NC(=O)c1cccs1`: 67.5% (active); `Cc1cc(O)c(/C=N/Nc2cccc(Cl)c2)c(=O)o1`: 44.5% (active).
`COc1ccc(C2(C)NC(=O)N(CC(=O)Nc3ccc(C)cc3Br)C2=O)cc1OC` (stereo not given): the inhibition was 40.8%.
Regarding `COc1ccc(CCNC(=O)c2ccc(CSc3ccc(Cl)cc3)o2)cc1OC`, the inhibition is 28.3%.
On to `COc1cc2c(cc1OC)-c1c(OC)c(OC)cc3ccnc(c13)C2=O`, for which the inhibition was 68.4% (active).
As for `COc1cc(N)c2ncccc2c1Cl`, the inhibition is 17.4%.
On the same count and under the same terms, next, `N#CCc1ccc(OCCCN2CCC(C(O)(c3ccccc3)c3ccccc3)CC2)cc1`: 40.8%; `CCn1c(SCC(=O)Nc2ccc(Cl)cc2)nnc1C1CC1`: 50.6% (active).
Same read-out and setting: next, `Cc1cc(C(=O)CSc2nnnn2-c2ccccc2)c(C)n1-c1ccc2c(c1)OCO2`: 42.3% (active).
